# Laboratory results as given in PubChem BioAssay.
# The source made the active and inactive calls. Unless noted, how the calls were made is not given here.
# How the values were obtained:
# [1] = tested on: Wnt5a (protein binding on small-molecule microarray); test: Wnt5a binders on small-molecule microarray, primary screen, biophysical, 635/667 nm fluorescence (AID 1142); settings: 635 nm fluorescence, higher = more signal;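 further: fluorescence read at 667 nm with signal to noise per printed feature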
# [2] = cell viability in Huh7 cells, primary screen, cytotoxicity control for HCV replication inhibitor project, CellTiter-Glo luminescence, basal, 48 h (AID 1143); settings: Huh7 HCV replicon, higher = more signal, called active from +8 up or from −8 down;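 further: Huh7 hepatoma cells carrying a hepatitis C replication reporter with no stimulus; test concentration not given here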
# [3] = P. aeruginosa biofilm formation inhibitors, primary screen, PAO1 strain, BacTiter-Glo luminescence, LB-PBS (AID 1144); settings: 12 h, higher = more signal
# [4] = CREB reporter modulators without forskolin, primary screen, cell-based, PC12, CRE-LacZ reporter, unstimulated (AID 1145); settings: no forskolin, luminescence, 4.5 h, higher = more signal, called active from +8 up or from −8 down
# [5] = CREB reporter modulators under forskolin, primary screen, cell-based, PC12, CRE-LacZ reporter, forskolin-stimulated (AID 1146); settings: luminescence, 4.5 h, higher = more signal, called active from +8 up or from −8 down;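 further: PC12 cells with 6xCRE LacZ reporter stimulated by forskolin 10 µM; beta-galactosidase reporter signal reflecting CREB driven transcription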
# [6] = molecular target: Streptavidin (Streptomyces avidinii) (UniProt P22629); test: streptavidin binders on small-molecule microarray, primary screen, artefact control for SMM compound annotation, biophysical, 635/667 nm fluorescence (AID 1147); settings: streptavidin binding, higher = more signal;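 further: signal reflects streptavidin binding to arrayed compounds as a control protein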
# [7] = small-molecule binders of probe aInhba, primary screen, biochemical, small-molecule microarray, 635/667 nm fluorescence (AID 1148); settings: higher = more signal;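 further: score merges 667nm spot fluorescence with signal-to-noise for antibody binding to printed compounds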
# [8] = molecular target: Torsin-1A (Homo sapiens) (UniProt O14656); test: torsin A binders from cell lysate, primary screen, small-molecule microarray, wild-type, 635/667 nm (AID 1149); settings: COS7 hTOR1A-WT lysate, 635 nm fluorescence, higher = more signal
# [9] = molecular target: Torsin-1A (Homo sapiens) (UniProt O14656); test: small-molecule binders of mutant TOR1A in lysate, primary screen, cell lysate, small-molecule microarray, COS7 lysate, 635/667 nm fluorescence (AID 1150); settings: COS7 hTOR1A mutant lysate, 635 nm fluorescence, higher = more signal;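 further: score pools 667 nm emission and signal to noise measuring lysate protein binding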
# [10] = tested on: Sonic hedgehog protein (Shh); test: small-molecule binders of Shh protein, primary screen, biochemical, small-molecule microarray, 635/667 nm fluorescence (AID 1151); settings: small-molecule microarray binding, 635 nm fluorescence; higher = more signal;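 further: Shh protein binding to compounds spotted on small-molecule microarray slides; score combines spot fluorescence intensity with signal-to-noise across triplicate slides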
# [11] = E. coli DRC41 culture turbidity changes, primary screen, E. coli filamentation inducer project, strain DRC41, OD650, 48 h (AID 1152);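 further: E. coli MC1000 strain DRC41 lacking acrAB efflux pump and sulA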; settings: E. coli DRC41 (acrAB sulA), higher = more signal, called active from +8 up or from −8 down
# [12] = small-molecule binders of probe aLefty1, primary screen, biochemical, small-molecule microarray, 635/667 nm fluorescence (AID 1153); settings: higher = more signal;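 further: score merges spot fluorescence with signal-to-noise ratio from the scanned slide images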
# [13] = PSAC antagonists in infected red cells, primary screen, cell-based, P. falciparum Indochina, OD700, 1 h (AID 1154); settings: P. falciparum Indochina infected RBC osmotic lysis, higher = more signal, called active from +8 up or from −8 down
# [14] = PSAC antagonists in infected red cells, primary screen, cell-based, P. falciparum Indochina, OD700, 2 h (AID 1155);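 further: lysis reports solute entry through the parasite surface anion channel PSAC; channel blockers reduce lysis of infected cells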; settings: P. falciparum Indochina infected erythrocytes, osmotic lysis OD700; higher = more signal, called active from +8 up or from −8 down
# [15] = osmotic lysis modulators in infected erythrocytes, primary screen, PSAC antagonist project, cell-based, P. falciparum Indochina, OD700, 3 h (AID 1156); settings: higher = more signal, called active from +8 up or from −8 down
# [16] = PSAC antagonists in infected red cells, primary screen, cell-based, P. falciparum Indochina, OD700, 18 h (AID 1157); settings: P. falciparum Indochina infected erythrocytes, osmotic lysis OD700, 18 h; higher = more signal, called active from +8 up or from −8 down
# [17] = modulators of S6 phosphorylation in cells, primary screen, cell-based, A549, cytoblot, luminescence, serum-stimulated (AID 1158); settings: A549 phospho-S6 cytoblot, 5 h, higher = more signal;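 further: serum-stimulated A549 lung adenocarcinoma cells; signal is phosphorylated S6 detected by cytoblot immunostaining with HRP secondary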
# [18] = molecular target: NADPH oxidase 2 (Homo sapiens) (UniProt P04839); test: NOX2-dependent H2O2 signal modulators, primary screen, NOX inhibitor project, cell-based, HEK293-NOX2, PMA-stimulated, Amplex Red fluorescence (AID 1159); settings: 45 min, higher = more signal, called active from +8 up or from −8 down; further: test concentration not given here
# [19] = molecular target: NADPH oxidase 4 (Homo sapiens) (UniProt Q9NPH5); test: NOX4-dependent H2O2 signal modulators, primary screen, NOX inhibitor project, cell-based, HEK293-NOX4, tetracycline-induced, Amplex Red fluorescence (AID 1160); settings: 45 min, higher = more signal, called active from +8 up or from −8 down
# [20] = molecular target: NADPH oxidase 5 (Homo sapiens) (UniProt Q96PH1); test: NOX5-dependent H2O2 signal modulators, primary screen, NOX inhibitor project, cell-based, HEK293-NOX5, Amplex Red fluorescence (AID 1161); settings: HEK293-NOX5, ionomycin, 45 min, higher = more signal
# NADPH oxidase 5 (Homo sapiens), sequence (Q96PH1 whole entry, looked up): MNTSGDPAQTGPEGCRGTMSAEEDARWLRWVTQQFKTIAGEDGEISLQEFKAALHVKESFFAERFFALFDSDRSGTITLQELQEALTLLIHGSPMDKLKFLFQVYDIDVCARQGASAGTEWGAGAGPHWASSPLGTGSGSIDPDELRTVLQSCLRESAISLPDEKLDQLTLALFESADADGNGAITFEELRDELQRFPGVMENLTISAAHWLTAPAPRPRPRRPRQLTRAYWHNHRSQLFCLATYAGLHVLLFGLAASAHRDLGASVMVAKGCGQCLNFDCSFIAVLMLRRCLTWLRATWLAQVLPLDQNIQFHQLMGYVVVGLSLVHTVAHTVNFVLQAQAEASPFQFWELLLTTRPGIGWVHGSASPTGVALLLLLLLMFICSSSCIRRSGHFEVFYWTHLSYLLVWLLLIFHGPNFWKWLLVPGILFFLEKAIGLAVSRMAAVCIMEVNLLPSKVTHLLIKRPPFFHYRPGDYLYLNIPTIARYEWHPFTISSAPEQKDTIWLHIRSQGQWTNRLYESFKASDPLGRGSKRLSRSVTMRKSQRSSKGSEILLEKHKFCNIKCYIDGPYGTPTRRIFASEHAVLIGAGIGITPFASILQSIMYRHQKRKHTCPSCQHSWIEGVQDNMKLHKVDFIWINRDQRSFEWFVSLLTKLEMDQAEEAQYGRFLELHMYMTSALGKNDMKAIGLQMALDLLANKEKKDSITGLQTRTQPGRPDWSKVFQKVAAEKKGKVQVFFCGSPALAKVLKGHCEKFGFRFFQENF
# NADPH oxidase 2 (Homo sapiens), sequence (P04839 whole entry, looked up): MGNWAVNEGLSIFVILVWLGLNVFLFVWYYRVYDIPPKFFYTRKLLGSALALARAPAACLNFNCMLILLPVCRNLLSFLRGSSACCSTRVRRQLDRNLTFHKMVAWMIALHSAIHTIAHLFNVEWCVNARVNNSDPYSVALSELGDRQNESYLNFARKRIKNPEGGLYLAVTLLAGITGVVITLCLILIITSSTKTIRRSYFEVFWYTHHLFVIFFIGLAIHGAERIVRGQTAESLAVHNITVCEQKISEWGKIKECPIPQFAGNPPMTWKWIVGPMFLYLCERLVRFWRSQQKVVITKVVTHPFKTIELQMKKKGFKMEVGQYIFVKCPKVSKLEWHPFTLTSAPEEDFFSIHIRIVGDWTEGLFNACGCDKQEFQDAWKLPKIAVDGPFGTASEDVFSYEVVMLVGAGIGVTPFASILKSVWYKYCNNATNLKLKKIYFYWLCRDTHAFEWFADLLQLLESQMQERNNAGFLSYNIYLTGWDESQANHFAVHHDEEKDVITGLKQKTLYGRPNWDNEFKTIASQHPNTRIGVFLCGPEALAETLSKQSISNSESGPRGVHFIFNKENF
# NADPH oxidase 4 (Homo sapiens), sequence (Q9NPH5 whole entry, looked up): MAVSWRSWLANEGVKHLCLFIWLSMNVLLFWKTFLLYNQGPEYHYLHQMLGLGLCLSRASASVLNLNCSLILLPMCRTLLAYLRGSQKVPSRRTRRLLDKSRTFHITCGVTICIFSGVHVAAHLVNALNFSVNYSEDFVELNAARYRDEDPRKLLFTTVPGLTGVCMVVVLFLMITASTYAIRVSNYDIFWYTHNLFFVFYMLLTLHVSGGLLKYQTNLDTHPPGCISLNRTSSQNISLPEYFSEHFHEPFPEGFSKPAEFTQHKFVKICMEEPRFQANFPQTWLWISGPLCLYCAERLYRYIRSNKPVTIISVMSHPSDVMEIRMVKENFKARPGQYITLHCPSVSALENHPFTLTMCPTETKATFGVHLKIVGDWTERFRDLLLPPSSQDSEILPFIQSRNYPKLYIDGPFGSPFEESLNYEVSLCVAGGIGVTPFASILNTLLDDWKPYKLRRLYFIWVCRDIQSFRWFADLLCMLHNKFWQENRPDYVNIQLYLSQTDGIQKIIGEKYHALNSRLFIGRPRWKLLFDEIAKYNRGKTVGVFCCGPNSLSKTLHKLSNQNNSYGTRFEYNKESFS
# Streptavidin (Streptomyces avidinii), sequence (P22629 whole entry, looked up): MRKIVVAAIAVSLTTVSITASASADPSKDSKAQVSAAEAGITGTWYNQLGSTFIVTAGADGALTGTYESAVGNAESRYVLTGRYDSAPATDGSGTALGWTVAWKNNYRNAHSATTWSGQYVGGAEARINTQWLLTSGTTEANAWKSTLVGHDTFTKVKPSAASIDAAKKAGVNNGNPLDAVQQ
# Torsin-1A (Homo sapiens), sequence (O14656 whole entry, looked up): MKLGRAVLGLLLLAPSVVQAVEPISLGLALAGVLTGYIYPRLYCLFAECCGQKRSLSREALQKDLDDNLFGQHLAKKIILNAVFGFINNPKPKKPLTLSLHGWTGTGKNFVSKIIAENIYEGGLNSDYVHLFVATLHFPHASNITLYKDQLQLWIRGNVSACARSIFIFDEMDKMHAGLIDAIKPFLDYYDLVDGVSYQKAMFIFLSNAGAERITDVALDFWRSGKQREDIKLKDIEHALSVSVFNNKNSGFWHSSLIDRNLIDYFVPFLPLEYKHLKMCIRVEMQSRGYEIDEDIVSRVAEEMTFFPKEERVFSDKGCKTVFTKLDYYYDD
compound,measurement,setting,value
CCOC(=O)C1=CCC(c2cc3ccccc3[nH]2)N(CCN2CC(C(=O)OCC)=CCC2c2cc3ccccc3[nH]2)C1 (stereo not given),composite z-score,[1],0.125
same,z-score,[2],-1.74 (inactive)
same,z-score,[3],-1.85 (inactive)
same,z-score,[4],-0.275 (inactive)
same,z-score,[5],-0.684 (inactive)
same,composite z-score,[6],0.428
same,composite z-score,[7],0.162
same,composite z-score,[8],0.0418
same,composite z-score,[9],0.104
same,composite z-score,[10],0.54
same,z-score,[11],-0.889 (inactive)
same,composite z-score,[12],0.379
same,z-score,[13],4.01 (inactive)
same,z-score,[14],1.41 (inactive)
same,z-score,[15],2.42 (inactive)
same,z-score,[16],1.03 (inactive)
same,z-score,[17],1.56
same,z-score,[18],-0.756 (inactive)
same,z-score,[19],-0.315 (inactive)
same,z-score,[20],-0.307
COC(=O)C(CC#Cc1ccc2c(c1)[C@]1(C(=O)N2)[C@H](C(=O)NC[C@H](O)c2ccccc2)[C@H]2C(=O)O[C@H](c3ccccc3)[C@H](c3ccccc3)N2[C@@H]1c1ccccc1OCCO)C(=O)OC,composite z-score,[1],0.649
same,z-score,[2],-6.04 (inactive)
same,z-score,[3],-1.21 (inactive)
same,z-score,[4],-0.671 (inactive)
same,z-score,[5],-0.276 (inactive)
same,composite z-score,[6],0.703
same,composite z-score,[7],0.0154
same,composite z-score,[8],0.326
same,composite z-score,[9],0.506
same,composite z-score,[10],1.32
same,z-score,[11],1.52 (inactive)
same,composite z-score,[12],-0.0559
same,z-score,[13],4.2 (inactive)
same,z-score,[14],0.574 (inactive)
same,z-score,[15],0.725 (inactive)
same,z-score,[16],-0.124 (inactive)
same,z-score,[17],1.46
same,z-score,[18],0.504 (inactive)
same,z-score,[19],-0.421 (inactive)
same,z-score,[20],-2.45
COC(=O)[C@@]1(Cc2ccccc2)[C@H]2c3cc(C(=O)N4CCCC4)n(Cc4ccc(OC)c(OC)c4)c3C[C@H]2CN1C(=O)c1ccccc1,composite z-score,[1],0.56
same,z-score,[2],-1.99 (inactive)
same,z-score,[3],0.388 (inactive)
same,z-score,[4],0.39 (inactive)
same,z-score,[5],0.208 (inactive)
same,composite z-score,[6],0.782
same,composite z-score,[7],0.715
same,composite z-score,[8],0.279
same,composite z-score,[9],1.18
same,composite z-score,[10],-0.121
same,z-score,[11],-1.08 (inactive)
same,composite z-score,[12],0.347
same,z-score,[13],1.76 (inactive)
same,z-score,[14],0.41 (inactive)
same,z-score,[15],2.24 (inactive)
same,z-score,[16],0.861 (inactive)
same,z-score,[17],-0.321
same,z-score,[18],0.136 (inactive)
same,z-score,[19],0.104 (inactive)
same,z-score,[20],-3.31
C=CCOC(=O)[C@H]1[C@@H]2C(=O)O[C@@H](c3ccccc3)[C@@H](c3ccccc3)N2[C@@H](c2ccc(OCCOC(=O)[C@@H]3C[C@@H]4C(=O)N[C@@H](CCCC[N+](C)(C)C)C(=O)N4[C@@H]3c3ccc(O)cc3)cc2)[C@]12C(=O)Nc1ccc(I)cc12,composite z-score,[1],1.02
same,z-score,[2],-0.56 (inactive)
same,z-score,[3],0.201 (inactive)
same,z-score,[4],0.553 (inactive)
same,z-score,[5],1.07 (inactive)
same,composite z-score,[6],0.0756
same,composite z-score,[7],0.632
same,composite z-score,[8],1.16
same,composite z-score,[9],1.57
same,composite z-score,[10],2.05
same,z-score,[11],-1.78 (inactive)
same,composite z-score,[12],0.521
same,z-score,[13],-1.03 (inactive)
same,z-score,[14],-0.497 (inactive)
same,z-score,[15],5.53 (inactive)
same,z-score,[16],-0.582 (inactive)
same,z-score,[17],-2.1
same,z-score,[18],1.66 (inactive)
same,z-score,[19],-1.21 (inactive)
same,z-score,[20],0.61
COc1ccccc1CN1C(=O)c2ccccc2[C@](Cc2ccccc2I)(C(=O)NCC(C)C)[C@@H]1c1ccc(CO)cc1,composite z-score,[1],0.0108
same,z-score,[2],-2.13 (inactive)
same,z-score,[3],0.584 (inactive)
same,z-score,[4],0.0279 (inactive)
same,z-score,[5],-0.542 (inactive)
same,composite z-score,[6],-0.738
same,composite z-score,[7],0.126
same,composite z-score,[8],-0.0986
same,composite z-score,[9],-0.61
same,composite z-score,[10],0.034
same,z-score,[11],2.48 (inactive)
same,composite z-score,[12],0.19
same,z-score,[13],4.68 (inactive)
same,z-score,[14],1.44 (inactive)
same,z-score,[15],2.61 (inactive)
same,z-score,[16],0.745 (inactive)
same,z-score,[17],0.276
same,z-score,[18],-0.943 (inactive)
same,z-score,[19],0.928 (inactive)
same,z-score,[20],-0.234
CC(C)(C)N1CC=CC23O[C@@H]4/C=C\CCCOC(=O)C4[C@H]2C(=O)N(CCCO)[C@@H]3C1=O (stereo not given in full),composite z-score,[1],-0.285
same,z-score,[2],0.317 (inactive)
same,z-score,[3],1.68 (inactive)
same,z-score,[4],-0.0697 (inactive)
same,z-score,[5],-0.764 (inactive)
same,composite z-score,[6],-0.773
same,composite z-score,[7],-0.0112
same,composite z-score,[8],0.585
same,composite z-score,[9],0.645
same,composite z-score,[10],0.941
same,z-score,[11],-0.455 (inactive)
same,composite z-score,[12],0.0927
same,z-score,[13],0.46 (inactive)
same,z-score,[14],0.223 (inactive)
same,z-score,[15],-0.772 (inactive)
same,z-score,[16],0.429 (inactive)
same,z-score,[17],0.0241
same,z-score,[18],1.63 (inactive)
same,z-score,[19],0.724 (inactive)
same,z-score,[20],2.51
C=C1C(=O)C=C2CN(C(=O)c3ccccc3)[C@@](Cc3ccc(OC)cc3)(C(=O)OC)[C@@H]12,composite z-score,[1],0.458
same,z-score,[2],-3.68 (inactive)
same,z-score,[3],0.249 (inactive)
same,z-score,[4],0.387 (inactive)
same,z-score,[5],0.2 (inactive)
same,composite z-score,[6],1.72
same,composite z-score,[7],0.863
same,composite z-score,[8],0.124
same,composite z-score,[9],0.319
same,composite z-score,[10],0.193
same,z-score,[11],-1.79 (inactive)
same,composite z-score,[12],1.46
same,z-score,[13],2.02 (inactive)
same,z-score,[14],0.368 (inactive)
same,z-score,[15],0.218 (inactive)
same,z-score,[16],1.23 (inactive)
same,z-score,[17],-0.0615
same,z-score,[18],0.427 (inactive)
same,z-score,[19],1.1 (inactive)
same,z-score,[20],2.68
CC(C)N1C(=O)c2ccccc2[C@@H](C(=O)NCC(F)(F)F)[C@@H]1c1ccc(CO)cc1,composite z-score,[1],-0.167
same,z-score,[2],0.837 (inactive)
same,z-score,[3],1.03 (inactive)
same,z-score,[4],0.145 (inactive)
same,z-score,[5],0.557 (inactive)
same,composite z-score,[6],-0.268
same,composite z-score,[7],-0.152
same,composite z-score,[8],-0.0705
same,composite z-score,[9],-1.02
same,composite z-score,[10],0.119
same,z-score,[11],-0.234 (inactive)
same,composite z-score,[12],0.0376
same,z-score,[13],2.15 (inactive)
same,z-score,[14],0.336 (inactive)
same,z-score,[15],0.181 (inactive)
same,z-score,[16],-0.0376 (inactive)
same,z-score,[17],-0.165
same,z-score,[18],0.74 (inactive)
same,z-score,[19],0.912 (inactive)
same,z-score,[20],-1.21
Cc1ccc(S[C@]2(C(=O)NC(C)C)CC(=O)N(C3CCCCC3)[C@@H]2c2ccc(CO)cc2I)cc1,composite z-score,[1],0.0335
same,z-score,[2],-3.94 (inactive)
same,z-score,[3],-1.17 (inactive)
same,z-score,[4],-0.608 (inactive)
same,z-score,[5],0.74 (inactive)
same,composite z-score,[6],1.46
same,composite z-score,[7],-0.0589
same,composite z-score,[8],1.21
same,composite z-score,[9],2.76
same,composite z-score,[10],1.95
same,z-score,[11],0.497 (inactive)
same,composite z-score,[12],-0.0564
same,z-score,[13],6.28 (inactive)
same,z-score,[14],1.47 (inactive)
same,z-score,[15],1.18 (inactive)
same,z-score,[16],0.916 (inactive)
same,z-score,[17],-0.052
same,z-score,[18],0.877 (inactive)
same,z-score,[19],0.292 (inactive)
same,z-score,[20],1.89
